From paper PMC7862700, “An all-to-all approach to the identification of sequence-specific readers for epigenetic DNA modifications on cytosine” come the findings set out here.

What all share (test): DAPPL (digital affinity profiling via proximity ligation, sequencing); 10 mM Tris-HCl pH 7.5, 50 mM NaCl, 1 mM DTT, 4% glycerol, room temperature, 30 min; GST-TFs on glutathione beads, 16-mer random dsDNA library, 0.1% formaldehyde crosslink after washing; high values mean tight binding
Settings in all cases: protein: recombinant; tags: N-terminal GST; dsDNA, one strand shown

One test deals with T1, FEV (Homo sapiens, UniProt Q99581 1-238).
T1 sequence: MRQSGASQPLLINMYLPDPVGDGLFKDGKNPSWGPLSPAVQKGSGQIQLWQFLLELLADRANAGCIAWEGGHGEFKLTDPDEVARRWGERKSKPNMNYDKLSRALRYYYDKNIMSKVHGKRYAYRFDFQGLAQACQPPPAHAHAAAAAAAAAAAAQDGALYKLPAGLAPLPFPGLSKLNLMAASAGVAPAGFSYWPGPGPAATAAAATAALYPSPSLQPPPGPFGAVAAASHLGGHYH
The essentials:
(§1)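 In yeast, human transcription factors were expressed with a GST fusion, then pulled down on glutathione beads and given DNA barcodes. Pooled with a tag-only sample, they were exposed to 200 nmole of a 16-mer random double-stranded DNA library (Tris/NaCl/DTT/glycerol buffer, room temperature, 30 min), washed, crosslinked with 0.1% formaldehyde, proximity-ligated using BsaI/T4 ligase for 1 h at 37 °C, PCR-amplified and read on an Illumina NextSeq500. Each hexamer's frequency of reads for a factor, divided by the matching frequency for the tag-only sample, gives the binding signal.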

The next test concerns the target ETV5 (Homo sapiens, UniProt P41161 1-510). In short, it runs like this: as §1
A further test concerns the target T2, SPIC (Homo sapiens, UniProt Q8N5J4 1-248).
T2 sequence: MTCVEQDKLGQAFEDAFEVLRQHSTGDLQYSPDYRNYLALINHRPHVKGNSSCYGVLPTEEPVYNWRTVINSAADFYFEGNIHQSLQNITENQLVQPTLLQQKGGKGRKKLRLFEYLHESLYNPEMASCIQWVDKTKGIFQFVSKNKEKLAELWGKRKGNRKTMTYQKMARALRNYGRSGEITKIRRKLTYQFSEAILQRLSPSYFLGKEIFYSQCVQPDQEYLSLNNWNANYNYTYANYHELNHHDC
The essentials: as §1

The target of a further test is ELF4 (Homo sapiens, UniProt Q99607 1-663). The essentials: as §1
The target in a further test is T3, ELK4 (Homo sapiens, UniProt P28324-2 1-405).
T3 sequence: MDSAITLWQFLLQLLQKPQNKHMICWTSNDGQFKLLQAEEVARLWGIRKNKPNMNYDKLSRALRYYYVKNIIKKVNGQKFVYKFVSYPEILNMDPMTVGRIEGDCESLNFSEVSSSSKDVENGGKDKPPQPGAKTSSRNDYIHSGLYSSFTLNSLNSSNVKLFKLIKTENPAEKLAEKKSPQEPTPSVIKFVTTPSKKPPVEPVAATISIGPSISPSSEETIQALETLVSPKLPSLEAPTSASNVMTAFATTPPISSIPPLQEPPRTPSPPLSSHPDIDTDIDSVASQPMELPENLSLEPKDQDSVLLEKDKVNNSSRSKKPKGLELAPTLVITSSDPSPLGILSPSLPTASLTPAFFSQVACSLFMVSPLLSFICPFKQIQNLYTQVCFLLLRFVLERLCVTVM
The essentials:
as §1

Another test addresses T4, ETV2 (Homo sapiens, UniProt O00321 1-342).
T4 sequence: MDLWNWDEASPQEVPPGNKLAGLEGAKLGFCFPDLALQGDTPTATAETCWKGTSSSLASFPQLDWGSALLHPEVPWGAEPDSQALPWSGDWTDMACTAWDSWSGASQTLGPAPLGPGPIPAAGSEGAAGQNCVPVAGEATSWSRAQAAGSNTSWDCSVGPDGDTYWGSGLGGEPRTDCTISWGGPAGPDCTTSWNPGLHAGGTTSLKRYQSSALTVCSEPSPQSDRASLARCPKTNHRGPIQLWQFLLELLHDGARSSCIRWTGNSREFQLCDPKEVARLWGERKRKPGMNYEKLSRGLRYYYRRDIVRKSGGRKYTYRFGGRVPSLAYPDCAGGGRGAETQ
In short, it runs like this:
as §1

The target of another test is T5, ELF3 (Homo sapiens, UniProt P78545 1-371).
T5 sequence: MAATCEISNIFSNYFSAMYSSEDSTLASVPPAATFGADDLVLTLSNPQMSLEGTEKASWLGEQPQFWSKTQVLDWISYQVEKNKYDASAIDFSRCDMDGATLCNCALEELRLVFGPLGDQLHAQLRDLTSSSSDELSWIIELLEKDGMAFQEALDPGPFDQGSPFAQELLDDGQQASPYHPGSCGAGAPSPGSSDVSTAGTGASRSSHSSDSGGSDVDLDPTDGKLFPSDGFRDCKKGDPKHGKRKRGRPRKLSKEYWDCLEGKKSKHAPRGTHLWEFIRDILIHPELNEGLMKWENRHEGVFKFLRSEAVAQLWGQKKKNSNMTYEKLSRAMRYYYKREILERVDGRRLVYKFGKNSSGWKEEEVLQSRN
The essentials:
as §1

The next test has as its target ETV1 (Homo sapiens, UniProt P50549 1-477). The essentials: as §1

ETV5, sequence (P41161 whole entry): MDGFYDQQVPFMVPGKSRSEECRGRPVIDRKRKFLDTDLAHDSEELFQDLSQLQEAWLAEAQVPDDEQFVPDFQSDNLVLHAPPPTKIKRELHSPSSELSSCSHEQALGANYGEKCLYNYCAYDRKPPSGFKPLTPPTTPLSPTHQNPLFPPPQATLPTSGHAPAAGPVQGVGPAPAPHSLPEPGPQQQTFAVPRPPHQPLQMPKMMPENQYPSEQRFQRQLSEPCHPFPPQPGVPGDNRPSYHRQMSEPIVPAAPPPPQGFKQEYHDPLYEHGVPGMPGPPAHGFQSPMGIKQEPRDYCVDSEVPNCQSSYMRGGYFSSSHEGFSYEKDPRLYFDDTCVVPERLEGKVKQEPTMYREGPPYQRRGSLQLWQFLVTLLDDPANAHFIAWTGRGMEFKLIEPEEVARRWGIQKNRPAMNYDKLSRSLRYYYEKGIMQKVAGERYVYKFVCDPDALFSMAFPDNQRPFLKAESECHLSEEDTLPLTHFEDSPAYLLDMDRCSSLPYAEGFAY
ETV1, sequence (P50549 whole entry): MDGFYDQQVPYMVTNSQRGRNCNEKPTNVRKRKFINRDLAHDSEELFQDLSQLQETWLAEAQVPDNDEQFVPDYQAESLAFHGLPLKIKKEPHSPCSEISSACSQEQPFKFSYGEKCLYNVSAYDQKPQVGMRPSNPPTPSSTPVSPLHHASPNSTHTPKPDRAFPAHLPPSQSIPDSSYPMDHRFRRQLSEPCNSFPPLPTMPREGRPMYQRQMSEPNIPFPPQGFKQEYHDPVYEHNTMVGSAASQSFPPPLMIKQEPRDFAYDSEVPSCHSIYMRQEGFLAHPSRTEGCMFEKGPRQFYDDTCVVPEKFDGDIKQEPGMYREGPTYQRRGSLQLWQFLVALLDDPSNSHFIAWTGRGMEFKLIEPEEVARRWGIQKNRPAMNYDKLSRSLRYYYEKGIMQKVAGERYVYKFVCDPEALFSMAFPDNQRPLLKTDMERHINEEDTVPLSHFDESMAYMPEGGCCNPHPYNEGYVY
ELF4, sequence (Q99607 whole entry): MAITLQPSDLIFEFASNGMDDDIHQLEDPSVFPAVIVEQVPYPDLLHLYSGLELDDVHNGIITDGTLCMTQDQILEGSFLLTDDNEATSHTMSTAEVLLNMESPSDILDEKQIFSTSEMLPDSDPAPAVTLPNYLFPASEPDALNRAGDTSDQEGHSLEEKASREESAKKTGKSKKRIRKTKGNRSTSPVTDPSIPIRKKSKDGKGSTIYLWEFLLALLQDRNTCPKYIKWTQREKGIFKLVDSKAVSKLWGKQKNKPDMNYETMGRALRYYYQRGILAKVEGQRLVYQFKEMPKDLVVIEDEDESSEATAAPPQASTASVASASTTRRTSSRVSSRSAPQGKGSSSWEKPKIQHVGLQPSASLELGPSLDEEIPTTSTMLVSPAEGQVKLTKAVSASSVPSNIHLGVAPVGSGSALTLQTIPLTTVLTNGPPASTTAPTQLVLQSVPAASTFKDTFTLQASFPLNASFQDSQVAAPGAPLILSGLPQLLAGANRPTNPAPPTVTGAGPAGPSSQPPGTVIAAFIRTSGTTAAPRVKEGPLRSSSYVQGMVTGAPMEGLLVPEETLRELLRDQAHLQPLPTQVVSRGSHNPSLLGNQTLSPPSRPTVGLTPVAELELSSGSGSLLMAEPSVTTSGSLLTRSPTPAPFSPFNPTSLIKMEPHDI

On to TGTCAC, for which the binding signal with FEV is 1.2 fold enrichment (6-mer frequency, TF over GST control); with ETV5, 1.15 fold enrichment (6-mer frequency, TF over GST control); in the test with SPIC it was 1.31 fold enrichment (6-mer frequency, TF over GST control); with ELF4, 1.22 fold enrichment (6-mer frequency, TF over GST control); in the test with ELK4, 1.25 fold enrichment (6-mer frequency, TF over GST control); with ETV2, 1.24 fold enrichment (6-mer frequency, TF over GST control). For the same sequence, the binding signal with ELF3 is 1.2 fold enrichment (6-mer frequency, TF over GST control); with ETV1, 1.18 fold enrichment (6-mer frequency, TF over GST control).

Turning to CCACAT, the binding signal was 1.27 fold enrichment (6-mer frequency, TF over GST control) with FEV; 1.17 fold enrichment (6-mer frequency, TF over GST control) with ETV5; 1.29 fold enrichment (6-mer frequency, TF over GST control) in the test with SPIC; 1.21 fold enrichment (6-mer frequency, TF over GST control) with ELF4; 1.28 fold enrichment (6-mer frequency, TF over GST control) in the test with ELK4; 1.17 fold enrichment (6-mer frequency, TF over GST control) with ETV2. The binding signal with ELF3 was 1.17 fold enrichment (6-mer frequency, TF over GST control); with ETV1 it was 1.21 fold enrichment (6-mer frequency, TF over GST control).

As to CTCCGT, the binding signal with FEV was 1.14 fold enrichment (6-mer frequency, TF over GST control); with ETV5, 1.24 fold enrichment (6-mer frequency, TF over GST control); with SPIC, 1.14 fold enrichment (6-mer frequency, TF over GST control); with ELF4, 1.3 fold enrichment (6-mer frequency, TF over GST control); in the test with ELK4, 1.37 fold enrichment (6-mer frequency, TF over GST control); with ETV2, 1.17 fold enrichment (6-mer frequency, TF over GST control). The binding signal with ELF3 was 1.13 fold enrichment (6-mer frequency, TF over GST control); with ETV1 it was 1.15 fold enrichment (6-mer frequency, TF over GST control).

As for CACAAC, the binding signal with FEV was 1.31 fold enrichment (6-mer frequency, TF over GST control); in the test with ETV5 it was 1.24 fold enrichment (6-mer frequency, TF over GST control); in the test with SPIC, 1.25 fold enrichment (6-mer frequency, TF over GST control); with ELF4, 1.23 fold enrichment (6-mer frequency, TF over GST control); with ELK4, 1.25 fold enrichment (6-mer frequency, TF over GST control); with ETV2 it was 1.19 fold enrichment (6-mer frequency, TF over GST control). Further, the binding signal with ELF3 was 1.3 fold enrichment (6-mer frequency, TF over GST control); with ETV1, 1.2 fold enrichment (6-mer frequency, TF over GST control).

For TGCCCT, the binding signal with FEV is 1.18 fold enrichment (6-mer frequency, TF over GST control); in the test with ETV5, 1.11 fold enrichment (6-mer frequency, TF over GST control); in the test with SPIC, 1.2 fold enrichment (6-mer frequency, TF over GST control); in the test with ELF4, 1.12 fold enrichment (6-mer frequency, TF over GST control); in the test with ELK4, 1.25 fold enrichment (6-mer frequency, TF over GST control); with ETV2, 1.13 fold enrichment (6-mer frequency, TF over GST control). For the same sequence, the binding signal with ELF3 is 1.27 fold enrichment (6-mer frequency, TF over GST control); with ETV1, 1.08 fold enrichment (6-mer frequency, TF over GST control).

With ACCCAC, the binding signal is 1.22 fold enrichment (6-mer frequency, TF over GST control) with FEV; 1.15 fold enrichment (6-mer frequency, TF over GST control) in the test with ETV5; 1.23 fold enrichment (6-mer frequency, TF over GST control) with SPIC; 1.23 fold enrichment (6-mer frequency, TF over GST control) in the test with ELF4; 1.21 fold enrichment (6-mer frequency, TF over GST control) in the test with ELK4; 1.19 fold enrichment (6-mer frequency, TF over GST control) with ETV2. The binding signal is 1.33 fold enrichment (6-mer frequency, TF over GST control) with ELF3 and 1.17 fold enrichment (6-mer frequency, TF over GST control) with ETV1.

Regarding ACCCCA, the binding signal is 1.07 fold enrichment (6-mer frequency, TF over GST control) in the test with FEV; 1.05 fold enrichment (6-mer frequency, TF over GST control) in the test with ETV5; 1.15 fold enrichment (6-mer frequency, TF over GST control) in the test with SPIC; 1.12 fold enrichment (6-mer frequency, TF over GST control) with ELF4; 1.2 fold enrichment (6-mer frequency, TF over GST control) with ELK4; 1.04 fold enrichment (6-mer frequency, TF over GST control) with ETV2. Besides, the binding signal with ELF3 is 1.04 fold enrichment (6-mer frequency, TF over GST control); in the test with ETV1 it was 1.06 fold enrichment (6-mer frequency, TF over GST control).

As for CCCTGC, the binding signal was 1.14 fold enrichment (6-mer frequency, TF over GST control) with FEV; 1.18 fold enrichment (6-mer frequency, TF over GST control) with ETV5; 1.25 fold enrichment (6-mer frequency, TF over GST control) with SPIC; 1.38 fold enrichment (6-mer frequency, TF over GST control) in the test with ELF4; 1.21 fold enrichment (6-mer frequency, TF over GST control) with ELK4; 1.05 fold enrichment (6-mer frequency, TF over GST control) with ETV2. Further, the binding signal was 1.12 fold enrichment (6-mer frequency, TF over GST control) with ELF3 and 1.22 fold enrichment (6-mer frequency, TF over GST control) in the test with ETV1.
